This is a sample that favours compounds with a hit; in the whole collection about 3.3% have one here.
PI4K2A inh: PI4K2A (human) kinase inhibition; Q9BTU6; purified PI4K2A, ADP-Glo luminescence, 1 h; stronger effect = lower value; activity change, negative = inhibition, % at 76.9 µM; 420,000 tested, 0.13% active; in the data active = activity change below about -50%; inconclusive = mostly about -30% to -49%;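 also: -100% = wells without enzyme as full effect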
Target sequence (Q9BTU6 whole entry, looked up): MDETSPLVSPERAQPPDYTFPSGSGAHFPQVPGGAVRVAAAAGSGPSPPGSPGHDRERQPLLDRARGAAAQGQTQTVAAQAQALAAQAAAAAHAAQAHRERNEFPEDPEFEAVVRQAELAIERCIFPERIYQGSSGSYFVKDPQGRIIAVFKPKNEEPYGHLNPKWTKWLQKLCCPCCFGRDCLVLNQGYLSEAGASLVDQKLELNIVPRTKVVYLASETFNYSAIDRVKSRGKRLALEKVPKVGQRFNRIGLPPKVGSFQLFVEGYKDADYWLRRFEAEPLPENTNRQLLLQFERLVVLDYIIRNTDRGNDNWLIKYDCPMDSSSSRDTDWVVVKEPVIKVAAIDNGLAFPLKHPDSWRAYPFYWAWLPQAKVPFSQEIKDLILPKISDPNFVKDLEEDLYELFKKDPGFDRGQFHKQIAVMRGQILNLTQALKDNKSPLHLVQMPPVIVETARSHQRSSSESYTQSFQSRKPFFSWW
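PI4K2A activity was measured by ADP-Glo luminescence: enzyme (4 ug/mL stock) and phosphatidylinositol (1.2 mM stock) in Tris pH 7.5/MgCl2/EGTA/Triton X-100 buffer were reacted with ATP (300 microM stock) for one hour at ambient temperature.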
PI5P4Ka inh: PI5P4K alpha (human) kinase inhibition; P48426; PI5P4Kalpha enzyme, ADP-Glo luminescence, 60 min; stronger effect = lower value; max response, %; 330,000 tested, 1.2% active; active = max response of -50% or lower; inconclusive = between -30% and -50%; inactive = -30% or higher; also: value at the top dose of about 77 µM; % is scaled to controls: 0 for no effect and ±100 for the full control effect
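Controls without substrate or without enzyme flank wells where PI5P4Kalpha converts substrate using 5 microM ATP (final). Incubation lasts 60 minutes at room temperature; ADP formed is read by ADP-Glo luminescence.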
D3 ag: D3 dopamine receptor (human) agonism; D3R DiscoveRx beta-arrestin cells, luminescence, 90 min; max activation, %; 410,000 tested, 0.58% active; AID 652048; in the data active = max activation above about 30%; also: 0% is about no effect
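Agonist mode: compounds and dopamine controls were applied to plated cells for 90 min at 37 degrees C after an overnight attachment at 1500 cells/well. Luminescent read-out followed 30 - 60 minutes at room temperature with DiscoveRx detection reagent.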
D3 antag: D3 dopamine receptor (human) antagonism; P35462; D3R cells, DiscoveRx beta-arrestin luminescence, antagonist mode; stronger effect = lower value; max response, negative = inhibition, %; 360,000 tested, 2.5% active; AID 652054; in the data active = max response below about -50%; inconclusive = no clear call, values can overlap the other calls; also: % is scaled to controls: 0 for no effect and ±100 for the full control effect
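Cells plated overnight at 1500 cells/well, then exposed to library compounds with dopamine controls for 90 minutes at 37 degrees C. DiscoveRx reagent added for 30–60 minutes at room temperature; luminescence read, quantitative HTS format.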
LDHA inh: blocks human lactate dehydrogenase A. P00338. AID 1347041. 480,000 tested, 0.15% active. purified LDHA, NADH/diaphorase-resazurin fluorescence; stronger effect = lower value. activity change, % (values are at about 110 or 230 µM); in the data active = activity change below about -30%; inconclusive = mostly about -25% to -30%;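 also: plate controls were DMSO wells for no effect and wells without enzyme for full effect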
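Resorufin fluorescence (ex540/em590), read at 0 and 20 min after diaphorase/resazurin addition, reports the NADH left after a 5 min room-temperature reaction of 2 nM human LDH5 with 0.06 mM NADH and 0.2 mM pyruvate.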
Active calls of the source: *; ? = inconclusive; · = not tested or not shown.

SMILES	PI4K2A inh	PI5P4Ka inh	D3 ag	D3 antag	LDHA inh
CC(c1nc2ccccc2s1)N(C)S(=O)(=O)c1cccc(C#N)c1 (stereo not given)	·	·	·	·	7
N#Cc1ccc(OCCBr)cc1	·	·	·	·	12
OCCn1c(-c2ccc3c(c2)OCO3)csc1=Nc1ccccc1	-5	2	12	-70*	-1
Nc1nc(CN2CCN(c3ccccc3F)CC2)nc(N2CCCc3ccccc32)n1	-4	9	32*	-24	0
N#Cc1ccc(N=c2ssnc2Cl)cc1	-6	-91*	4	4	-4
CN(CCCOc1ccccc1-c1ccccc1)CCCOc1ccccc1-c1ccccc1	·	·	·	·	0
CC(NC(=O)NC1CCCCC1)C(c1cccs1)N1CCN(c2ccccc2)CC1 (stereo not given)	-1	4	-8	-55*	-7
CCOC(=O)c1ccc(NC(=S)NNC(C)(C)C)cc1	-1	-4	-13	-58*	-1
O=C1C=C(C2OC(CO)C(O)C2O)C(=O)N1 (stereo not given)	-1	-54*	-12	?	-3
COc1cccc(C(c2nnnn2Cc2ccccc2)N2CCN(C3CCCC3)CC2)c1OC (stereo not given)	5	0	-8	0	-6
O=C(COc1cccc(-n2cnnn2)c1)N1CCN(S(=O)(=O)c2cccc(F)c2)CC1	·	·	·	·	-2
COc1cc(CNCc2ccc(SC)cc2)cc(OC)c1	0	2	-11	-13	-31*
O=C(O)CCCC(=O)Nc1ccc(Cl)c(Cl)c1	17	-1	-14	29	-7
C#CCOCCOCCOCCNc1nc(N2CCN(C(=O)CCCCCCCCCCNC(=O)[C@H](CCCCN)n3cc(CCCC(=O)O)nn3)CC2)nc(N2CCN(C(=O)CCCCCCCCCCNC(=O)[C@H](CCCN=C(N)N)n3cc(C[C@@H](C)CC)nn3)CC2)n1	-4	?	-17	-8	4
CC1CCCC(C)N1CCCNC(=O)Cn1ncc2c([nH]c3ccccc32)c1=O (stereo not given)	4	-8	-3	-1	3
CCCCCn1c(SCCCc2ccccc2)nc2c1c(=O)[nH]c(=O)n2C	·	·	·	·	5
CC(C)c1cc2c(c(O)c1O)[C@@]13CCCC(C)(C)C1CC2OC3=O (stereo not given in full)	-1	-75*	7	27	22
CN(C)S(=O)(=O)c1cccc(C(=O)Nc2ccc(Cl)cn2)c1	0	·	-10	-77*	3
CCn1c(CO)nc2c1c(=O)[nH]c(=O)n2Cc1ccccc1	0	0	-33	-80*	2
CCCCN(C(=O)c1cc(-c2ccc(F)cc2)nc2ccccc12)c1c(N)n(CCCC)c(=O)[nH]c1=O	-1	-4	-2	-5	-8
COc1ccc(C2(c3ccc(Cl)cc3)CCCCC2)cc1	·	·	·	·	1
NC(=O)C1(N2CCCCC2)CCN(CCCC(=O)c2ccc(F)cc2)CC1	-4	·	-23	·	·
CCCCc1ccc(NC(=O)c2ccccc2SC)cc1	·	·	·	·	9
COc1cc(OC)nc(Nc2nc(C(N)COCc3ccccc3)cs2)n1 (stereo not given)	-1	-8	-6	-74*	-7
Cc1ccc(C2C3=C(CCCC3=O)Nc3[nH]c(=S)[nH]c(=O)c32)cc1 (stereo not given)	-2	·	-46	?	-1
SMILES	PI4K2A inh	PI5P4Ka inh	D3 ag	D3 antag	LDHA inh
COCc1cc(/C=N\NC(=O)Cc2ccc(OC)cc2)ccc1OC	3	3	-14	-20	-3
Cc1ccc(C(=O)NC(O)C(=O)c2ccc(F)cc2)cc1 (stereo not given)	·	·	·	·	-2
COc1cccc(/C=N/Nc2nccnc2Cl)c1O	-60*	-20	-1	-2	13
COc1cc(C(=O)NC(=S)Nc2ccc(Cl)c(C(=O)O)c2)cc(OC)c1OC	-9	3	-12	-89*	-3
O=C(NC1CC1)c1cc(-c2ccco2)nc2ccccc12	?	-101*	2	12	1
N=C1/C(=C\c2ccc(-c3cccc(C(=O)O)c3)o2)C(=O)N=C2SC=C(c3ccccc3)N12	-3	-98*	3	-15	-2
Cc1ccc(C(=O)Nc2ccc(C(C)C)cc2)cc1Cl	·	·	·	·	0
Cc1cccc(COC(=O)Cn2c(=O)c3c(ncn3CC(C)C)n(Cc3ccccc3)c2=O)c1	·	·	·	·	6
Cc1ccc(-n2nc(C)cc2NC(=O)CSc2nnnn2-c2cc(C)cc(C)c2)cc1	·	·	·	·	-2
COc1ccc(NC(=O)CN(C)C(=O)c2nn(-c3ccccc3)c3c2CCC3)cc1	·	·	·	·	6
N=c1sccn1CC(=O)N1CCc2ccccc21	-2	1	3	-65*	-1
O=C(Nc1nccs1)c1ccc(Oc2ccc(F)cc2Br)nc1	·	·	·	·	-2
CC1CCCN(CCCNC(=O)c2coc3nc4ccccc4nc23)C1 (stereo not given)	-2	5	-7	0	-8
Cc1nc(SCC(N)=O)c([N+](=O)[O-])[nH]1	-2	1	1	5	4
CC(=O)Nc1cc2c(nc1C)nc(C)n2Cc1ccc(Br)cc1	2	1	-3	-68*	-4
CC1=NN(c2nc(-c3ccc(C)cc3)cs2)C(=O)C1N=Nc1cccc(O)c1 (stereo not given)	-5	-71*	-9	4	-2
C/C(=N/Nc1ccc(S(=O)(=O)Nc2ccccc2C(=O)O)cc1[N+](=O)[O-])c1ccco1	·	·	·	·	8
COC(=O)c1c(-c2ccc(Cl)cc2)noc1N1CCN(c2cccc(OC)c2)CC1	-1	·	82*	·	-8
CNCc1ccc(-c2ccccc2Cl)o1	·	·	·	·	-2
Cc1c(/C=N\NC(=O)C2COc3ccc(C(C)(C)C)cc3O2)c2ccccc2n1C (stereo not given)	2	3	58*	19	-9
O=C(CCCc1ccccc1)Nc1ccnn1C1CCN(Cc2ccccn2)CC1	5	1	-4	0	2
CCCN(Cc1ccccc1)C(=O)c1ccc(NC(C)=O)s1	·	·	·	·	1
Cc1cc(C)c2c(=O)cc(C(=O)Nc3ccccc3F)oc2c1	·	·	·	·	-3
Cc1ccc(S(=O)(=O)N2CCCN(C(=O)c3cncn3-c3ccccc3)CC2)cc1	·	·	·	·	-37*
CCN(Cc1ccc2c(c1)OCCO2)C(=O)CSc1nc(C)nc2sc(C)c(C)c12	-17	1	31*	54	-5
CCN1CCCC1CNCc1ccccc1 (stereo not given)	·	·	·	·	1
CC1CCOC2(O1)C(=O)N(CN1CCN(c3cccc(Cl)c3)CC1)c1ccccc12 (stereo not given)	0	1	-15	-57*	3
N#Cc1c(NC(=O)c2ccc([N+](=O)[O-])o2)sc2c1CCC2	10	-3	-33	-63*	0

Source: PubChem
